The values below come from PubChem BioAssay (NCATS).

The nature of assay [1]: Quantitative high throughput screen for delayed death inhibitors of the malarial parasite plastid, 48 hour incubation (AID 488752). Also: nearly all actives have a fitted effect of over 65% in size. Also: potency is read from the fitted curve at half-maximal effect. Put shortly:
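Luciferase-expressing P. falciparum in RBCs, 2% Hct, 0.1% parasitemia final; RPMI 1640 + 0.5% Albumax; 48 h, 37 C, 5% CO2; luminescence readout, signal drop = growth inhibition.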

Assay [2] deals with Thioredoxin reductase 1, cytoplasmic (Rattus norvegicus) (UniProt O89049). Briefly: qHTS Assay for Inhibitors of Mammalian Selenoprotein Thioredoxin Reductase 1 (TrxR1) (AID 488773). Also: nearly all actives have a fitted effect of over 40% in size. Also: potency is read from the fitted curve at half-maximal effect. To be noted: Potency: inhibition. Put shortly:
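Inhibition is scored from the loss of NADPH fluorescence between first and last reads of an 8-min kinetic run. Selenite (400 uM) was the substrate, added after 15 min compound preincubation at room temperature.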

The target of assay [3] is Flap endonuclease 1 (Homo sapiens) (UniProt P39748). Put plainly: qHTS Validation Assay for the Inhibitors of Human Flap endonuclease 1 (FEN1) (AID 488816). Also: potency is read from the fitted curve at half-maximal effect. Put shortly:
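qHTS format: compounds and 10 nM FEN1 incubated 15 min at room temperature before adding 50 nM substrate. Cleavage followed by reads at 0 and 15 min; normalized data fitted to a four-parameter Hill curve.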
Background: In qHTS, concentration-response curves come from the screen itself.

Assay [4] has as its target M-phase phosphoprotein 8 (Homo sapiens) (UniProt Q99549). Briefly: qHTS Validation Assay for Inhibitors for MPP8 Chromodomain Interactions with Methylated Histone Tails (AID 488949). Also: nearly all actives have a fitted effect of over 55% in size. Also: potency is read from the fitted curve at half-maximal effect. Put shortly: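 MPP8 (50 nM) was preincubated with biotinylated H3(1-18)K9me3 peptide (50 nM) in PBS pH 7.4, 0.01% Tween-20 for 30 min at room temperature, then with compounds for 30 min; binding was detected by AlphaScreen.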

In assay [5] the target is Methanococcus maripaludis chaperonin (MmCpn) (UniProt Q6LX38). Put plainly: High-Throughput Screening for Modulators of Cytosolic Chaperonin Activity: MmCpn Primary Screen (AID 488978).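 Also: 50 nM MmCpn enzyme hydrolysing 30 µM ATP at 37 °C; 0% is about no effect.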 Put shortly: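 MmCpn (50 nM final) was preincubated with compound 5 min at RT, then 30 uM ATP (final) was added and the reaction ran 10 min at 37C. ADP produced was detected by Transcreener HTRF (ex 320 nm; em 590/665 nm).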
Chain of Methanococcus maripaludis chaperonin (MmCpn) (Q6LX38 1-543): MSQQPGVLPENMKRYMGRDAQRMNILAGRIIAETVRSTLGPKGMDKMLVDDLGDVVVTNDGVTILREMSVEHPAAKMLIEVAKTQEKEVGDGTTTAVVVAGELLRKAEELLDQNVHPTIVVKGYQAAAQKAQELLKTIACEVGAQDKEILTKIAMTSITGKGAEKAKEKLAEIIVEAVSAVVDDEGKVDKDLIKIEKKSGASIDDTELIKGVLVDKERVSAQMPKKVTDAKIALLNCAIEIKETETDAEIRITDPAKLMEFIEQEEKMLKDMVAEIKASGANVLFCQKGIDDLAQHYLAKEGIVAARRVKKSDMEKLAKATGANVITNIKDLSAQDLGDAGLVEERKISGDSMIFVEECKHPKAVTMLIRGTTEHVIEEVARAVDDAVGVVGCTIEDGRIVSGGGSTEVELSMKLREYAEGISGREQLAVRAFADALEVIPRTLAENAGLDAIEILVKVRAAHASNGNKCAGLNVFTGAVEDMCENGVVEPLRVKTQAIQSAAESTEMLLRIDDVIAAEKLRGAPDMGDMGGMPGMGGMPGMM

In assay [6] the target is Transient receptor potential cation channel subfamily V member 1 (Homo sapiens) (UniProt Q8NER1). Briefly: HTS Assay for Compounds that Act as Enhancers of the Vanilloid Receptor 1 (AID 488979). Also: 0% is about no effect. Put shortly:
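Calcium influx kinetics via Fluo-8 (480/520 nm) in TRPV1-expressing cells, 2000/well cultured overnight at 35.5C. Compound-alone read 3 min (agonist phase), followed by EC20 capsaicin challenge for 2 min (enhancer phase).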

In assay [7] the target is D(1A) dopamine receptor (Homo sapiens) (UniProt P21728). Put plainly: HTS Assay for Allosteric Agonists of the Human D1 Dopamine Receptor: Primary Screen for Agonists (AID 488981). Also: 0% is about no effect. Put shortly:
(§1)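 Calcium flux in an inducible, force-coupled HEK293 Trex D1 line (overnight at 30 C): agonist mode is the 180 s kinetic read after compound; potentiator mode is the following 180 s read after dopamine at EC20.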

The target is the same in assay [8]. Put plainly: HTS Assay for Allosteric Agonists of the Human D1 Dopamine Receptor: Primary Screen for Potentiators (AID 488982). Also: potency is read from the fitted curve at half-maximal effect. Put shortly: as §1
Assay [9] has the same target. Briefly: HTS Assay for Allosteric Agonists of the Human D1 Dopamine Receptor: Primary Screen for Antagonists (AID 488983).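 Also: calcium flux response to an EC80 dopamine challenge measured with no-wash dye; % is scaled to controls: 0 for no effect and ±100 for the full control effect; nearly all actives have a fitted effect of over 65% in size.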 Put shortly:
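Calcium flux readout, no-wash dye, inducible HEK293 T-REx D1 line (force-coupled). Compound added after 10 s baseline, 180 s kinetic read; then dopamine at EC80, further 180 s read.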

Assay [10] can be described thus: Nrf2 qHTS screen for inhibitors: Validation (AID 493153; active = well fitted inhibition curve with a large enough effect in the main read-out, with a control signal flat, not every such curve was filed as active). To be noted: Potency: luciferase luminescence; viability change: measured here: cytotoxicity max response. Put shortly: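 Concentration-response test in A549 ARE_Fluc reporter cells (5% FBS OPTI-MEM), compound exposure 18-24 h at 37°C, 5% CO2. Cell viability measured first by CellTiter-Fluor fluorescence; ARE-driven luciferase luminescence then measured as Nrf2 activity.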

The nature of assay [11]: qHTS for Inhibitors of Cell Surface uPA Generation: Validation Assay (AID 493164).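 Also: RAW 264.7 macrophage cells exposed to compound for 18 h; 0% is about no effect.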 Put shortly: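 Compounds are titrated over seven points (2.45 nM–38.3 uM final) onto pre-plated RAW 264.7 cells and incubated for 18 h. Retained intracellular ATP, measured with ATP-Lite, indicates blocked lethal factor entry.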
Assay [12] is described as follows: Validation screen for small molecules that induce DNA re-replication in SW480 colon adenocarcinoma cells (AID 504364). Also: potency is read from the fitted curve at half-maximal effect. Put shortly:
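Read-out: total Hoechst intensity of nuclei by fluorescence scanning imager; hits raise the fraction of nuclei with elevated DNA content. Cells received compound for 48 hr at 37 C before a 40 min stain.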

Assay [13] deals with Peptidyl-prolyl cis-trans isomerase NIMA-interacting 1 (Homo sapiens) (UniProt Q13526). Put plainly: qHTS Validation Assay to Find Inhibitors of Pin1 (AID 504536; active = well fitted inhibition curve with a large enough effect in the polarisation, with a control signal flat, not every such curve was filed as active; the % refers to the polarisation;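 also: 0% = full Pin1 enzyme wells and -100% = no-enzyme wells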). Put shortly: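 Fluorescence polarization competition: compounds (titration) displace HiFluor-488-labeled Pin1-1b peptide from Pin1 (0.3 uM final) in pH 7.5 HEPES buffer with DTT, 10 min at room temperature; %Activity normalized to no-enzyme wells, curves fitted.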
Chain of Peptidyl-prolyl cis-trans isomerase NIMA-interacting 1 (Homo sapiens) (Q13526 whole entry, looked up): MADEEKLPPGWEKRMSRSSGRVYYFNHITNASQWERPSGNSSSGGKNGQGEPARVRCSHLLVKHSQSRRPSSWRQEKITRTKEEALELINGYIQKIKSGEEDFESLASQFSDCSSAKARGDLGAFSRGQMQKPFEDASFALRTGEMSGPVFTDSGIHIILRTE

The target of assay [14] is Phosphoglycerate kinase, glycosomal (Trypanosoma brucei brucei) (UniProt P07378). Put plainly: qHTS Validation Assay to Find Inhibitors of Phosphoglycerate Kinase (AID 504547).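 Also: control wells lack PGK and mark full inhibition.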 Put shortly:
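Luminescence end-point (Kinase-Glo Plus, 10 min) after a 60 min room-temperature coupled reaction. GAPDH at 100nM final supplies 1,3-BPG to PGK. Buffer: 100mM TEA pH 7.6, 5mM MgCl2, 0.01% Tween-20. Wells lacking PGK served as controls.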

In assay [15] the target is phosphoglycerate mutase (Leishmania major) (UniProt Q4Q090). Put plainly: qHTS Validation Assay to Find Inhibitors of Phosphoglycerate Mutase (AID 504548).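 Also: end-point luminescence from Kinase-GloPlus after the PGAM reaction; series mostly up to about 58 µM; % is scaled to controls: 0 for no effect and ±100 for the full control effect.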 To be noted: Potency: inhibition qHTS. Put shortly:
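L. major PGAM (1.25nM final) was added to substrate buffer and pinned compound, incubated 45 minutes at room temperature, then Kinase-GloPlus added; luminescence read after 10 minutes. Buffer: 100 mM TEA pH 7.6, 5 mM MgCl2, 0.01% Tween-20.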

Assay [16] concerns the target Ubiquitin carboxyl-terminal hydrolase 1 (Homo sapiens) (UniProt O94782). Briefly: Inhibitors of USP1/UAF1: Pilot qHTS (AID 504865).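 Also: rhodamine fluorescence freed from ubiquitin-rhodamine substrate followed over time; top concentration of the series differs between compounds; % is scaled to controls: 0 for no effect and ±100 for the full control effect; nearly all actives have a fitted effect of over 35% in size.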 Put shortly: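 USP1/UAF1 complex (1nM) preincubated with compound 15 min at room temperature, then Ub-Rho substrate (150nM final) added. Fluorescence read kinetically at 480/540 nm, 6 reads every 60 seconds. Buffer: 50mM HEPES pH 7.8, 0.5mM EDTA, 0.1 mg/ml BSA, 1mM TCEP, 0.01% Tween-20.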

Assay [17] concerns the target Thioredoxin reductase 1, cytoplasmic (Rattus norvegicus) (UniProt O89049). Put plainly: qHTS Assay for Substrates of Mammalian Selenoprotein Thioredoxin Reductase 1 (TrxR1) (AID 488772).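 Also: series mostly up to about 57 µM; 0% is about no effect; a drop in NADPH fluorescence below the no-compound background marks a TrxR1 substrate.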 Put shortly:
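In this dual-purpose format, potential substrates are identified from the first fluorescence read after selenite addition, not from the 8-minute delta. Rat enzyme is preincubated with NADPH and then with compound at ~22 deg C.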

The target in assay [18] is Chromobox protein homolog 1 (Homo sapiens) (UniProt P83916). Briefly: qHTS Validation Assay for Inhibitors of HP1-beta Chromodomain Interactions with Methylated Histone Tails (AID 488953). Also: nearly all actives have a fitted effect of over 50% in size. Also: potency is read from the fitted curve at half-maximal effect. Put shortly: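 AlphaScreen proximity readout: streptavidin donor and Ni-chelate acceptor beads, 10 ug/mL final, 30 min dark, RT. Complex of 50 nM HP1-beta and 50 nM b-H3(1-18)K9me3 formed 30 min, then compound-treated 30 min; PBS pH 7.4/0.01% Tween-20.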
Chain of Chromobox protein homolog 1 (Homo sapiens) (P83916 whole entry, looked up): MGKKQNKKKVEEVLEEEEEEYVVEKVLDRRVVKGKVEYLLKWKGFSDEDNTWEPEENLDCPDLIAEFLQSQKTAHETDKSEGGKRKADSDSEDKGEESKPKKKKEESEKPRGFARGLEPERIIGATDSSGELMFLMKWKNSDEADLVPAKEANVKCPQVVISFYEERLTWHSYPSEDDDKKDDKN

In assay [19] the target is Thyrotropin-releasing hormone receptor (Homo sapiens) (UniProt P34981). Put plainly: qHTS for Small Molecule Agonists and Allosteric Enhancers of Human TRH Receptor: Validation Screen for Agonists (AID 493127;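 active = calcium activation more than 3 SD above the typical response in the agonist read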;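 also: intracellular calcium rise by fluo-8 fluorescence before TRH EC20 addition; 0% is about no effect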). Conditions: TRH receptor agonist cell assay; at 2 µM; stronger effect = higher value. Put shortly:
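Read-out: intracellular calcium release measured kinetically by FDSS (fluo-8, ex 480/em 530 nm), 1 reading/s after a 10-cycle baseline. TRHR cells, 2000/well, cultured 18 h at 33.5C, dye-loaded at room temp. Compound-evoked positive calcium signal flags agonists.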

Records with an inconclusive call do not appear. More than one record can exist for a structure, and the calls need not agree. The source made the active and inactive calls. Unless noted, calls follow the shape of the dose curve; as a rule, active = well fitted curve in the direction sought with a large enough effect; inconclusive = small, poorly fitted or top-dose-only effect, or another doubt; inactive = no such curve, though single readings can be large; an effect the other way counts as inactive or inconclusive.

Chain of Ubiquitin carboxyl-terminal hydrolase 1 (Homo sapiens) (O94782 whole entry, looked up): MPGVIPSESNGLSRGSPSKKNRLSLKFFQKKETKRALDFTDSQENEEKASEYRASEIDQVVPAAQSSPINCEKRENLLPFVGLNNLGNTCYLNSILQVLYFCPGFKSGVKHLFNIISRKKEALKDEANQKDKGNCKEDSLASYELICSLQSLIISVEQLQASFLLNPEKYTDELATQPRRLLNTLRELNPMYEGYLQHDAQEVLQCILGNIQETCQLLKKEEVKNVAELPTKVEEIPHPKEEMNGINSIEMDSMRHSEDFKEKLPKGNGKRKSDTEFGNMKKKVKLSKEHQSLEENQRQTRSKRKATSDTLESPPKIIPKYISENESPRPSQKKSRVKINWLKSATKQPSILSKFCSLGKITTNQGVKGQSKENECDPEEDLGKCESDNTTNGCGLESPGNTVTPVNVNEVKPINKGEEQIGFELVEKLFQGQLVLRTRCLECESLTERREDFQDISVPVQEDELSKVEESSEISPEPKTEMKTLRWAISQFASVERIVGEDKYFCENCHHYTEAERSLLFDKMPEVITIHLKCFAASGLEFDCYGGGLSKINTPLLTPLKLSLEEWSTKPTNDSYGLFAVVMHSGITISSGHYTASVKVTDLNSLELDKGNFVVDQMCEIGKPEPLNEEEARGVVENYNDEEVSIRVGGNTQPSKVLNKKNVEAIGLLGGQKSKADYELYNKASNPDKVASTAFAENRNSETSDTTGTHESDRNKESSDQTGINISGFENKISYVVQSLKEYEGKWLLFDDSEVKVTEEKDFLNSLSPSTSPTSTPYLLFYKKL
Chain of Phosphoglycerate kinase, glycosomal (Trypanosoma brucei brucei) (P07378 whole entry, looked up): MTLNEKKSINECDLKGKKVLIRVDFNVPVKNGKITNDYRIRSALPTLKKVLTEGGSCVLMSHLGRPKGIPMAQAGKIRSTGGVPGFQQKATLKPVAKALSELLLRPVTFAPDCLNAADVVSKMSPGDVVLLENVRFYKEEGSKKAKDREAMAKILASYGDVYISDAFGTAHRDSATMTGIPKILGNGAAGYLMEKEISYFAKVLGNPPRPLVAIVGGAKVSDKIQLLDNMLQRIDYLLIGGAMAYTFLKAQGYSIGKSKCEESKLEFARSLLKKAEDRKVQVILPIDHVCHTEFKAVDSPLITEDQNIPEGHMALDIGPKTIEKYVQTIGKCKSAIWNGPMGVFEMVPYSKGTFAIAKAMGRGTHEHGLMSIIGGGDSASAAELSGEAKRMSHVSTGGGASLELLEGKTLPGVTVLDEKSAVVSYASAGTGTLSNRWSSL
Chain of phosphoglycerate mutase (Leishmania major) (Q4Q090 1-553): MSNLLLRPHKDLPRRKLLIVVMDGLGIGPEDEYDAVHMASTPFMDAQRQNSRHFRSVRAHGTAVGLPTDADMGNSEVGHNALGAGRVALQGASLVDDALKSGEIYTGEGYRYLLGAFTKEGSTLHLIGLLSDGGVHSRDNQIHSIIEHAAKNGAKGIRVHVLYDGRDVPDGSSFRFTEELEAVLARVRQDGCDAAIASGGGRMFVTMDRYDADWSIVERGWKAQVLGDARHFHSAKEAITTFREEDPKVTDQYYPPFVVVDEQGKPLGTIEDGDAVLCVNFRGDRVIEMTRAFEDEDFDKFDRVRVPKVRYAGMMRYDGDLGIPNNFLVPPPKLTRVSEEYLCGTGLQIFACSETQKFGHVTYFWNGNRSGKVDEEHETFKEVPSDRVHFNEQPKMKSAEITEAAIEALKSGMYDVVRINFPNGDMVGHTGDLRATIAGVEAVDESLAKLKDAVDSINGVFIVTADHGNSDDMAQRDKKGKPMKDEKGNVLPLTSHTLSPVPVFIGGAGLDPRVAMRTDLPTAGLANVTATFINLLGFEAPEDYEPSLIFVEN
Chain of D(1A) dopamine receptor (Homo sapiens) (P21728 whole entry, looked up): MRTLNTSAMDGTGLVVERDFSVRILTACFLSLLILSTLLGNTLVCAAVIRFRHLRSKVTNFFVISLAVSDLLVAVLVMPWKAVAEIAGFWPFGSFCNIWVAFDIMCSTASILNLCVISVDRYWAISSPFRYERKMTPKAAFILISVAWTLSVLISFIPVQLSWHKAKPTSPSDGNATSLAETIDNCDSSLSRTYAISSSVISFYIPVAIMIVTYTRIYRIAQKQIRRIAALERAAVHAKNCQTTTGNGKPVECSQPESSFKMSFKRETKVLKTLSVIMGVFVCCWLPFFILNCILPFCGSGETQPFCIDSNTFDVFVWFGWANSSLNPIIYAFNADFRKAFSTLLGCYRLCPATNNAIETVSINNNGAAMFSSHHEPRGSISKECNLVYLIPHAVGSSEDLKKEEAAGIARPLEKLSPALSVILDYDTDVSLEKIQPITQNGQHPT
Chain of M-phase phosphoprotein 8 (Homo sapiens) (Q99549 whole entry, looked up): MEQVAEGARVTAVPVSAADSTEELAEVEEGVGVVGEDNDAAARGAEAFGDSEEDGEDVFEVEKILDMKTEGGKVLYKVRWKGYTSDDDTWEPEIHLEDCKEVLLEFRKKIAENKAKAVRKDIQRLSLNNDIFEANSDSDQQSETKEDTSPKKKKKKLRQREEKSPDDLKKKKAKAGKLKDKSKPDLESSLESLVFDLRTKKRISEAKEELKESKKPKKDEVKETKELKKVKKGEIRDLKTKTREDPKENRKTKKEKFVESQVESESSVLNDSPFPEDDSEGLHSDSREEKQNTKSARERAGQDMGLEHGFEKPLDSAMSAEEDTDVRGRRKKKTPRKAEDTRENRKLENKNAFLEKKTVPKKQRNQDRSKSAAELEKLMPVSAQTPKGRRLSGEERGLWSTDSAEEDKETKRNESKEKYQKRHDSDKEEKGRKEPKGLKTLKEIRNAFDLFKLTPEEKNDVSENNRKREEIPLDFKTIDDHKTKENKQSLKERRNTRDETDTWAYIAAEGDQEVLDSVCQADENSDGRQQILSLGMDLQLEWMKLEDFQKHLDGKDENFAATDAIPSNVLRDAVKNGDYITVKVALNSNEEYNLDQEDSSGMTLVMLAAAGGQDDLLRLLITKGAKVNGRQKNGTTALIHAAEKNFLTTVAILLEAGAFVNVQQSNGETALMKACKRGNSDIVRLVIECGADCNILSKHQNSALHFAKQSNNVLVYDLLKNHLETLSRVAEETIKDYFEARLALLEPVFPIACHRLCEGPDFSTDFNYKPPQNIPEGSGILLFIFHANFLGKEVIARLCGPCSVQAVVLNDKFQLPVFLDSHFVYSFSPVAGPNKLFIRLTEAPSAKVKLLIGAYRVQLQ
Chain of Transient receptor potential cation channel subfamily V member 1 (Homo sapiens) (Q8NER1 whole entry, looked up): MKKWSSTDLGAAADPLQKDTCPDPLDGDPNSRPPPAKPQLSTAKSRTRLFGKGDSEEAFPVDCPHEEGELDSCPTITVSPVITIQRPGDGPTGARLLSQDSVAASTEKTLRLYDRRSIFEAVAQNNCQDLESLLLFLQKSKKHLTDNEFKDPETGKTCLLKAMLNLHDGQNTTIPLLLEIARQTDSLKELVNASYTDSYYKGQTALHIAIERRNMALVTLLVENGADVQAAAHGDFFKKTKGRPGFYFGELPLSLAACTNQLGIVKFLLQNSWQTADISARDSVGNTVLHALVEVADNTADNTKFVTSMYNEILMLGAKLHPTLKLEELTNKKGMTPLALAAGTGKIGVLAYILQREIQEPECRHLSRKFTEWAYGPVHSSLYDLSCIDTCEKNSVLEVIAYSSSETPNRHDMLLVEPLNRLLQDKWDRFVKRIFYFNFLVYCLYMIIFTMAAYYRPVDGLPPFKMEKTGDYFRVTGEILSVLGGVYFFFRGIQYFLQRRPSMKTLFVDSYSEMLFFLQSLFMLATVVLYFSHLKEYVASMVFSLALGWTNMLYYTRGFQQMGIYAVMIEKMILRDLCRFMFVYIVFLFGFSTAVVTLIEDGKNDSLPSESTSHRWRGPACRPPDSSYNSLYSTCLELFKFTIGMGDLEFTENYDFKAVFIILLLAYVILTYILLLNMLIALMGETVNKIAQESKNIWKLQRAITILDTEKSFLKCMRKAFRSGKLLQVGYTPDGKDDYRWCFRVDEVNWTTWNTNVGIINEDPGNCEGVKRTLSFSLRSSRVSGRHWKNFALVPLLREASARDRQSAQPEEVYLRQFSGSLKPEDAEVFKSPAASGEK

For the molecule `O=C(c1ccccc1)c1ccc2n1CCC2C(=O)O` (centres undefined), the Potency entry in assay [1], in assay [2], in [3], in [4], in [8] and in assay [9] was “inactive” throughout. The Potency entry in [10], in assay [12], in assay [14], in [15] and in assay [16] was “inactive” in each case. The outcome in assay [5], in assay [6], in [7], in [11] and in [13] was inactive. In [10], this molecule returned a viability change of 0.0927%.

Regarding `O=C1NC(=O)C(c2ccccc2[N+](=O)[O-])=C1Nc1ccc(O)c(Cl)c1`, the Potency result in assay [1], in assay [9], in assay [10], in assay [14], in [15] and in [16] was “inactive” in each case. The outcome in assay [17], in [5], in assay [6], in [7], in [11] and in assay [13] was inactive. The Potency was 2.67 µM (active) in [2]; 18.9 µM (active) in [3]; 56.2 µM (active) in assay [4]; 35.5 µM (active) in [18]; 5.17 µM (active) in assay [8]. For the same molecule, in assay [19], the activation is 1.69% (inactive). For the same molecule, the viability change in assay [10] amounted to 5.73%.

With `Oc1ccc(-c2nc(-c3ccc(F)cc3)c(-c3ccncc3)[nH]2)cc1`, the Potency entry in assay [1], in assay [2], in assay [3], in [8], in [9] and in [12] was “inactive” throughout. Also, the Potency entry in [14] and in assay [15] was “inactive” throughout. Further, the call in assay [17], in assay [5], in assay [6], in [7], in assay [11] and in assay [13] was inactive. Also, the Potency in assay [4] is 31.6 µM (active) and inactive; in assay [18] it was 56.2 µM (active). The activation in assay [19] was -3.81% (inactive).

Take `CC(=O)O[C@H]1C(=O)[C@@]2(C)C([C@H](OC(=O)c3ccccc3)[C@]3(O)C[C@H](OC(=O)[C@H](O)[C@@H](NC(=O)c4ccccc4)c4ccccc4)C(C)=C1C3(C)C)[C@]1(OC(C)=O)CO[C@@H]1C[C@@H]2O` (some centres undefined): the Potency in assay [1] is 0.117 µM (active); in assay [12], 0.0092 µM (active). The result in assay [17], in [5], in assay [6], in [7] and in assay [11] was inactive. In addition, the Potency entry in assay [2], in assay [3], in [4], in assay [18], in assay [8] and in assay [9] was “inactive” each time. Also, the Potency entry in [14], in [15] and in assay [16] was “inactive” throughout. For the same molecule, in assay [19], the activation is 0.562% (inactive).

For the molecule `Oc1ccc2ccccc2c1SSc1c(O)ccc2ccccc12`, the outcome in assay [17], in assay [5], in assay [7], in [11] and in assay [13] was inactive. Moreover, the Potency entry in assay [2], in assay [3], in assay [9], in [10], in assay [14] and in [15] was “inactive” each time. Further, the Potency result in assay [16] is “inactive”. The Potency in assay [18] was 0.006 µM (active). Further, in [10], the viability change came to 7.1%.
